This is an account of results in ChEMBL document CHEMBL1157539, “Thousands of chemical starting points for antimalarial lead identification” (Nature, 2010).

The structures appear in SMILES notation.

One assay deals with Plasmodium falciparum. Nature of the assay: GSK_TCMDC: Inhibition of Plasmodium falciparum Dd2 in whole red blood cells, using parasite LDH activity as an index of growth. Test compounds present at 2uM. Type of assay: functional.
The molecule `O=C(/C=C/c1ccc(Cl)c(Cl)c1)NC1CCN(Cc2ccc(O)cc2)C1.O=C(O)C(F)(F)F` (stereo not given) gave an Inhibition of 4%.

Turning to `Cc1cc(N(C)C)nc(Nc2ccc(NC(=O)C(C)Oc3ccccc3)cc2)n1` (stereo not given), the Inhibition was determined as 30%.

With `O=C(NCc1cccc(F)c1)c1ccc(O)c(-c2cc(Cl)cc(Cl)c2)c1`, the Inhibition worked out at 99%.

Molecule `O=C(CCc1cccnc1)Nc1cccc(-c2ccc(-c3nc4cc(C(F)(F)F)ccc4[nH]3)cc2)c1` came in with an Inhibition of 0%.

`CCOc1ccc2[nH]c(C)cc(=NN=Cc3ccccc3)c2c1` showed an Inhibition of 8%.

On to `CCOC(=O)C(C#N)NC(=O)C=Cc1ccccc1` (stereo not given), for which the Inhibition is 9%.

For the molecule `CN(C)Cc1ccc(-c2ccc(NC(=O)c3ccc4c(=O)n(Cc5ccoc5)cnc4c3)cc2)cc1`, the Inhibition worked out at 16%.

Regarding `Cc1nc(-c2ccc(-c3ccc(NC(=O)c4coc5ccc(N6CC(C)N(C)C(C)C6)cc45)cc3)c(C)c2)no1.Cl` (stereo not given), the Inhibition is listed as 46%.

Take `Cc1cc(N[C@@H](Cc2ccccc2)C(=O)Nc2ccccc2)nc(NCCc2cccs2)n1.O=C(O)C(F)(F)F`: the Inhibition was found to be 72%.

Molecule `O=C(NCCN1CCN(S(=O)(=O)c2ccc(OC3CCNCC3)c(Br)c2)CC1)c1ccc(Cl)c(Cl)c1.O=C(O)C(F)(F)F` showed an Inhibition of 0%.

Regarding `COc1ccc2nc(-c3ccccc3)cc(NCCCNc3cc(-c4ccccc4)nc4ccc(OC)cc34)c2c1.Cl`, the Inhibition turned out to be 99%.

`CS(=O)(=O)CCNCc1nc(-c2ccc3c(Nc4ccc(Oc5ccccn5)cc4)ccnc3c2)cs1`: the Inhibition came to 89%.

As to `CCCCCCNC(=O)c1nn(CCN2CCC(N3CCCC3)CC2)cc1-c1ccc(Cl)c(Cl)c1`, the Inhibition stood at 33%.

In turn, `Cc1ccccc1C1CCN(C2CCC(NC(=O)/C=C/c3cccc(F)c3F)CC2)CC1` (stereo not given) had an Inhibition of 45%.

The molecule `O=C(Nc1ccc(-c2cccc(-c3nc4cc(C(F)(F)F)ccc4[nH]3)c2)cc1)c1ccoc1` yielded an Inhibition of 13%.

On to `O=S(=O)(Nc1cccc(CCN2CCC(N3CCCCC3)CC2)c1)c1ccc2c(c1)OCCO2`, for which the Inhibition was found to be 5%.

In turn, `Br.CCn1c2c(c(=N)c3ccccc31)CCC2` gave an Inhibition of 61%.

`CCc1c(CCNCCCCCCNCCc2ccc(OC)cc2)ccc(OC)c1OC.Cl` gave an Inhibition of 0%.

`Cc1cc(NC(=O)NCCN2CCC(NS(=O)(=O)c3cccc(Br)c3)C2)c2ccccc2n1.O=C(O)C(F)(F)F` (stereo not given): the Inhibition was found to be 58%.

`O=C1NC(=O)C(c2cccc(NC(=O)c3ccncc3)c2)=C1c1ccccc1` registered an Inhibition of 0%.

Molecule `Cc1cc(NC(=O)Nc2ccc(C#N)cc2)c2ccccc2n1` yielded an Inhibition of 49%.

The molecule `COc1ccc2nccc([C@@H](O)CN3CCC(NCc4cnc5snnc5c4)C(F)C3)c2c1.Cl` (stereo not given in full) gave an Inhibition of 88%.

In turn, `Cl.O=C1Nc2ccc3ncccc3c2/C1=C/Nc1ccc(N2CCN(CCO)CC2)cc1` gave an Inhibition of 55%.

Regarding `COc1ccc(CNc2ncc(-c3ccsc3)c(-c3nccs3)n2)cc1OC`, the Inhibition was 69%.

For the molecule `CC(C)(C)c1cc(NC(=O)c2ccc(Cl)c([N+](=O)[O-])c2)cc(C(C)(C)C)c1`, the Inhibition amounted to 7%.

`COc1ccc2c(N/N=C/c3cccc([N+](=O)[O-])c3)ccnc2c1` displayed an Inhibition of 99%.

Consider `COc1cc(N)c(Cl)cc1C(=O)NCC1CCN(c2nc(C)cc(C)n2)CC1`, for which the Inhibition is on record as 95%.

Consider `CC(=O)NCCNc1cc(N2CCc3ncnc(Nc4ccc(OCc5c(F)cccc5F)c(Cl)c4)c3C2)ncn1`, for which the Inhibition stood at 100%.

The molecule `O=[N+]([O-])c1cccc(/C=N/Nc2ccnc3cc(F)ccc23)c1` had an Inhibition of 100%.

With `CC[C@H](N/C(=N\c1cccc(Cl)c1Cl)Nc1ccc(C#N)cc1O)c1ccccc1`, the Inhibition is on record as 71%.

As to `CCN1CCCC1CNC(=O)c1cc2c(-c3ccc(Cl)cc3)nn(C)c2s1` (stereo not given), the Inhibition turned out to be 20%.

For `Cc1c(F)cc(C(=O)NC2CC2)cc1-c1ccc2c(c1)c(C)nn2S(=O)(=O)c1cccs1`, the Inhibition stood at 92%.

Molecule `CC(C)(C)c1ccc(NC(=O)c2cccc(CN3CCCN(Cc4cccc(O)c4)CC3)c2)cc1.O=C(O)C(F)(F)F` displayed an Inhibition of 69%.

Consider `COc1ccc(NC(=O)Nc2cccc(-c3ccc(-c4nc5cccc(C)c5[nH]4)s3)c2)cc1`, for which the Inhibition is 32%.

`c1nc(CCNc2nc(Nc3ccc4c(c3)OCO4)nc(NC3CCCC3)n2)c[nH]1`: the Inhibition was 0%.

`Fc1cc(Cl)ccc1Nc1ccnc2cc(I)ccc12` came in with an Inhibition of 10%.

As to `O=C(CC1CCCC1)N(Cc1ccc(-c2ccc(CNC3Cc4ccccc4C3)cc2)cc1)CC1CCCCN1.O=C(O)C(F)(F)F` (stereo not given), the Inhibition was found to be 86%.

In the case of `CNC(=O)c1cnc(Nc2ccc3[nH]c(=O)[nH]c3c2)nc1Nc1cccc(OC(C)C)c1.O=C(O)C(F)(F)F`, the Inhibition is listed as 94%.

`CC(C)c1ccc(NC(=O)c2ccc(C(=O)NC3CCN(Cc4ccccc4)CC3)cc2)cc1.O=C(O)C(F)(F)F` displayed an Inhibition of 7%.

As for `CCOC(=O)c1ccc(NC(=O)Nc2cccc(-c3ccc(-c4nc5ccccc5[nH]4)cc3)c2)cc1`, the Inhibition is listed as 86%.

In the next assay the test system is HepG2. Nature of the assay: GSK_TCMDC: Percent inhibition of human HepG2 cell line. Test compounds present at 10uM. It counts as functional.
`O=C(/C=C/c1ccc(Cl)c(Cl)c1)NC1CCN(Cc2ccc(O)cc2)C1.O=C(O)C(F)(F)F` (stereo not given) registered an Inhibition of 15%.

`Cc1cc(N(C)C)nc(Nc2ccc(NC(=O)C(C)Oc3ccccc3)cc2)n1` (stereo not given) had an Inhibition of 2%.

Turning to `O=C(NCc1cccc(F)c1)c1ccc(O)c(-c2cc(Cl)cc(Cl)c2)c1`, the Inhibition stood at 0%.

For `O=C(CCc1cccnc1)Nc1cccc(-c2ccc(-c3nc4cc(C(F)(F)F)ccc4[nH]3)cc2)c1`, the Inhibition is on record as 38%.

`CCOc1ccc2[nH]c(C)cc(=NN=Cc3ccccc3)c2c1` yielded an Inhibition of 5%.

`CCOC(=O)C(C#N)NC(=O)C=Cc1ccccc1` (stereo not given) yielded an Inhibition of 0%.

On to `CN(C)Cc1ccc(-c2ccc(NC(=O)c3ccc4c(=O)n(Cc5ccoc5)cnc4c3)cc2)cc1`, for which the Inhibition is on record as 32%.

As for `Cc1nc(-c2ccc(-c3ccc(NC(=O)c4coc5ccc(N6CC(C)N(C)C(C)C6)cc45)cc3)c(C)c2)no1.Cl` (stereo not given), the Inhibition stood at 21%.

With `Cc1cc(N[C@@H](Cc2ccccc2)C(=O)Nc2ccccc2)nc(NCCc2cccs2)n1.O=C(O)C(F)(F)F`, the Inhibition was 0%.

`O=C(NCCN1CCN(S(=O)(=O)c2ccc(OC3CCNCC3)c(Br)c2)CC1)c1ccc(Cl)c(Cl)c1.O=C(O)C(F)(F)F`: the Inhibition stood at 1%.

`COc1ccc2nc(-c3ccccc3)cc(NCCCNc3cc(-c4ccccc4)nc4ccc(OC)cc34)c2c1.Cl`: the Inhibition turned out to be 100%.

Take `CS(=O)(=O)CCNCc1nc(-c2ccc3c(Nc4ccc(Oc5ccccn5)cc4)ccnc3c2)cs1`: the Inhibition came out at 9%.

In turn, `CCCCCCNC(=O)c1nn(CCN2CCC(N3CCCC3)CC2)cc1-c1ccc(Cl)c(Cl)c1` gave an Inhibition of 31%.

For the molecule `Cc1ccccc1C1CCN(C2CCC(NC(=O)/C=C/c3cccc(F)c3F)CC2)CC1` (stereo not given), the Inhibition was 57%.

With `O=C(Nc1ccc(-c2cccc(-c3nc4cc(C(F)(F)F)ccc4[nH]3)c2)cc1)c1ccoc1`, the Inhibition is reported as 52%.

Consider `O=S(=O)(Nc1cccc(CCN2CCC(N3CCCCC3)CC2)c1)c1ccc2c(c1)OCCO2`, for which the Inhibition was determined as 8%.

The molecule `Br.CCn1c2c(c(=N)c3ccccc31)CCC2` returned an Inhibition of 11%.

Take `CCc1c(CCNCCCCCCNCCc2ccc(OC)cc2)ccc(OC)c1OC.Cl`: the Inhibition came out at 16%.

`Cc1cc(NC(=O)NCCN2CCC(NS(=O)(=O)c3cccc(Br)c3)C2)c2ccccc2n1.O=C(O)C(F)(F)F` (stereo not given): the Inhibition worked out at 0%.

The molecule `O=C1NC(=O)C(c2cccc(NC(=O)c3ccncc3)c2)=C1c1ccccc1` gave an Inhibition of 5%.

Turning to `Cc1cc(NC(=O)Nc2ccc(C#N)cc2)c2ccccc2n1`, the Inhibition was found to be 88%.

In the case of `COc1ccc2nccc([C@@H](O)CN3CCC(NCc4cnc5snnc5c4)C(F)C3)c2c1.Cl` (stereo not given in full), the Inhibition is 13%.

The molecule `Cl.O=C1Nc2ccc3ncccc3c2/C1=C/Nc1ccc(N2CCN(CCO)CC2)cc1` gave an Inhibition of 34%.

Regarding `COc1ccc(CNc2ncc(-c3ccsc3)c(-c3nccs3)n2)cc1OC`, the Inhibition amounted to 10%.

Molecule `CC(C)(C)c1cc(NC(=O)c2ccc(Cl)c([N+](=O)[O-])c2)cc(C(C)(C)C)c1` registered an Inhibition of 0%.

Molecule `COc1ccc2c(N/N=C/c3cccc([N+](=O)[O-])c3)ccnc2c1` gave an Inhibition of 0%.

Turning to `COc1cc(N)c(Cl)cc1C(=O)NCC1CCN(c2nc(C)cc(C)n2)CC1`, the Inhibition is given as 0%.

On to `CC(=O)NCCNc1cc(N2CCc3ncnc(Nc4ccc(OCc5c(F)cccc5F)c(Cl)c4)c3C2)ncn1`, for which the Inhibition worked out at 55%.

The molecule `O=[N+]([O-])c1cccc(/C=N/Nc2ccnc3cc(F)ccc23)c1` registered an Inhibition of 4%.

In turn, `CC[C@H](N/C(=N\c1cccc(Cl)c1Cl)Nc1ccc(C#N)cc1O)c1ccccc1` yielded an Inhibition of 0%.

As for `CCN1CCCC1CNC(=O)c1cc2c(-c3ccc(Cl)cc3)nn(C)c2s1` (stereo not given), the Inhibition stood at 27%.

Molecule `Cc1c(F)cc(C(=O)NC2CC2)cc1-c1ccc2c(c1)c(C)nn2S(=O)(=O)c1cccs1` registered an Inhibition of 34%.

As for `CC(C)(C)c1ccc(NC(=O)c2cccc(CN3CCCN(Cc4cccc(O)c4)CC3)c2)cc1.O=C(O)C(F)(F)F`, the Inhibition is 97%.

For `COc1ccc(NC(=O)Nc2cccc(-c3ccc(-c4nc5cccc(C)c5[nH]4)s3)c2)cc1`, the Inhibition was 23%.

The molecule `c1nc(CCNc2nc(Nc3ccc4c(c3)OCO4)nc(NC3CCCC3)n2)c[nH]1` had an Inhibition of 0%.

The molecule `Fc1cc(Cl)ccc1Nc1ccnc2cc(I)ccc12` gave an Inhibition of 11%.

`O=C(CC1CCCC1)N(Cc1ccc(-c2ccc(CNC3Cc4ccccc4C3)cc2)cc1)CC1CCCCN1.O=C(O)C(F)(F)F` (stereo not given) came in with an Inhibition of 41%.

In turn, `CNC(=O)c1cnc(Nc2ccc3[nH]c(=O)[nH]c3c2)nc1Nc1cccc(OC(C)C)c1.O=C(O)C(F)(F)F` showed an Inhibition of 18%.

The molecule `CC(C)c1ccc(NC(=O)c2ccc(C(=O)NC3CCN(Cc4ccccc4)CC3)cc2)cc1.O=C(O)C(F)(F)F` showed an Inhibition of 30%.

`CCOC(=O)c1ccc(NC(=O)Nc2cccc(-c3ccc(-c4nc5ccccc5[nH]4)cc3)c2)cc1`: the Inhibition amounted to 54%.

Broadly, the Inhibition is how much of the control response was suppressed. A higher Inhibition goes with a strong effect.
